Results filed as inconclusive are left out. Where a call stands in place of a potency, no number is given. Active and inactive are the calls of the source. Unless noted, calls follow the shape of the full dose curve.
What was measured:
[1] = Nuclear factor erythroid 2-related factor 2/antioxidant responsive element (Nrf2/ARE) small molecule agonists: qHTS cell viability counter screen in human keratinocytes (AID 1919968; active = well fitted curve in the direction sought with a large enough effect in the repeat runs; an effect the other way counts as inactive or inconclusive; also: nearly all actives have a fitted effect of over 55% in size; also: potency is read from the fitted curve at half-maximal effect); conditions: KeratinoSens HaCaT ARE cells viability, CellTiter-Fluor, 24 h; series mostly up to 92.4 µM
Summary of the method: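 Stably transfected HaCaT (KeratinoSens), 1,500/well. Test agents in DMSO were applied for 23 h, 37 C/5% CO2. CellTiter-Fluor was incubated 1 h before the fluorescence read.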

[2] = Nuclear factor erythroid 2-related factor 2/antioxidant responsive element (Nrf2/ARE) small molecule agonists: luciferase reporter gene qHTS assay in human keratinocytes (AID 1919969); conditions: KeratinoSens HaCaT ARE-luciferase, luminescence, 24 h; series mostly up to 92.4 µM; also: nearly all actives have a fitted effect of over 35% in size; also: potency is read from the fitted curve at half-maximal effect
[3] = target: Gonadotropin-releasing hormone receptor (Homo sapiens) (UniProt P30968); assay: Human gonadotropin-releasing hormone receptor (GnRHR) small molecule agonists, calcium flux assay in GnRHR-HEK293 cells (AID 1920063); conditions: calcium flux fluorescence, agonist mode; series mostly up to 57.6 µM; also: nearly all actives have a fitted effect of over 35% in size
Summary of the method: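 Stable human GnRHR HEK293 line. 18 h plating, then calcium dye for 1 h at 37 C. Agonist-mode compound addition from DMSO stocks; fluorescence monitored 3 min.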

[4] = target: KiSS-1 receptor (Homo sapiens) (UniProt Q969F8); assay: Human kisspeptin (KISS1R) small molecule agonists, calcium flux assay in KISS1R-HEK293 cells (AID 1920064; active = well fitted curve in the direction sought with a large enough effect in the repeat runs; an effect the other way counts as inactive or inconclusive); conditions: KISS1R-HEK293, calcium flux fluorescence, agonist; series mostly up to 76.8 µM
Summary of the method: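 After overnight (18 h) culture at 37 C/5% CO2, human KISS1R-HEK293 cells received calcium dye for 1 h, then test compound; emission at 540 nm (excitation 480 nm) was tracked for 3 min.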

[5] = G protein-coupled receptor (GPCR) small molecule agonists, calcium flux assay: HEK293 wild type cell line counter screen (AID 1920065); conditions: HEK293 WT calcium flux, fluorescence, agonist mode; series mostly up to 57.6 µM
Summary of the method: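 Following 18 h incubation at 37 C/5% CO2, plates got calcium dye for 1 h; compounds, ATP or DMSO were then pinned in and fluorescence followed kinetically (480/540 nm).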

[6] = p53 small molecule agonists, cell-based qHTS assay with human liver microsomes (AID 1963577); conditions: HCT-116 p53RE-bla with human liver microsomes, ratio, 16 h; series mostly up to 66 µM;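 also: p53 response element beta-lactamase reporter cells with liver microsomes plus NADPH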
Summary of the method: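 Reporter activation was measured by LiveBLAzer fluorescence intensity in p53RE-bla cells, which had been exposed to compounds for 16 h at 37 C alongside 0.5 mg/mL human liver microsomes and 0.5 mg/mL NADPH (final concentrations).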

[7] = p53 small molecule agonists, cell-based qHTS assay with rat liver microsomes (AID 1963578); conditions: HCT-116 p53RE-bla, beta-lactamase ratio, 16 h; series mostly up to 66 µM
Summary of the method: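 Compound in DMSO added to p53RE-bla cells 5 h post-plating; rat microsomes/NADPH 0.5 mg/mL final; 16 h, 37 C; LiveBLAzer 2 h RT.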

[8] = p53 small molecule agonists, cell-based qHTS assay with human liver microsomes: qHTS cell viability counter screen (AID 1963579); conditions: p53RE-bla HCT-116 viability, ATP luminescence, 16 h, HLM; series mostly up to 66 µM; also: nearly all actives have a fitted effect of over 45% in size
Summary of the method: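 HLM-supplemented (0.5 mg/mL final) and NADPH-supplemented (0.5 mg/mL final) p53RE-bla cultures, 4,000 cells per well, were dosed with compounds in DMSO for 16 h at 37 C; luminescent ATP detection (CellTiter-Glo, 30 min, room temperature) quantified surviving cells.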

[9] = p53 small molecule agonists, cell-based qHTS assay with rat liver microsomes: qHTS cell viability counter screen (AID 1963580); conditions: p53RE-bla HCT-116 + rat microsomes, ATP viability, 16 h; series mostly up to 66 µM; also: nearly all actives have a fitted effect of over 45% in size
Summary of the method: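 Counter screen for cytotoxicity under metabolic activation: rat liver microsomes and NADPH, 0.5 mg/mL final each, added with compounds to p53RE-bla HCT-116 cells; 16 h at 37 C, then ATP luminescence read.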

[10] = p53 small molecule agonists, cell-based qHTS assay: qHTS cell viability counter screen (AID 1963581); conditions: p53RE-bla HCT-116 viability, ATP luminescence, 16 h; series mostly up to 66 µM; also: nearly all actives have a fitted effect of over 45% in size
Summary of the method: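 qHTS counter screen: 16 h compound exposure at 37 C of p53RE-bla HCT-116 cells (4,000 per well, seeded 5 h prior), cell viability by ATP luminescence.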

[11] = p53 small molecule agonists, cell-based qHTS assay (AID 1963582; active = well fitted activation curve with a large enough effect in the signal ratio in the repeat runs, not every such curve was filed as active; the % refers to the signal ratio); conditions: HCT-116 p53RE-bla reporter, beta-lactamase FRET ratio, 16 h; series mostly up to 66 µM
Summary of the method: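 Measured: fluorescence from cleaved LiveBLAzer substrate. System: p53RE-bla cells, 16 h compound treatment at 37 C, 2 h substrate step at room temperature.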

[12] = target: 5-hydroxytryptamine receptor 2A (Homo sapiens) (UniProt P28223); assay: 5-hydroxytryptamine receptor 2A (HTR2A) small molecule agonists, cell-based qHTS assay (AID 1963587); conditions: HTR2A-CHO cells, calcium flux fluorescence, agonist mode; series mostly up to 76.8 µM; also: nearly all actives have a fitted effect of over 30% in size
Summary of the method: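 HTR2A-CHO cells, plated 18 h at 37 C/5% CO2, dye-loaded 1 h at 37 C; compounds in DMSO added by pin tool (agonist mode). Intracellular calcium flux read as kinetic fluorescence on FDSS over 2 min at 1 s intervals.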

[13] = target: Muscarinic acetylcholine receptor M1 (Homo sapiens) (UniProt P11229); assay: Cholinergic receptor muscarinic 1 (CHRM1) small molecule antagonists, cell-based qHTS assay (AID 1963588); conditions: CHRM1-CHO antagonist mode, calcium flux fluorescence; series mostly up to 61.5 µM; also: nearly all actives have a fitted effect of over 40% in size
Summary of the method: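 Compounds were tested at 15 concentrations in three independent runs. Dye-loaded CHRM1-CHO cells were exposed 5 min at room temperature before stimulation by acetylcholine added at 50nM. Intracellular calcium was read kinetically on FDSS for 3 min.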

[14] = target: Muscarinic acetylcholine receptor M1 (Homo sapiens) (UniProt P11229); assay: Cholinergic receptor muscarinic 1 (CHRM1) small molecule agonists, cell-based qHTS assay (AID 1963589); conditions: CHRM1-CHO cells, agonist mode, calcium flux fluorescence; series mostly up to 76.8 µM; also: nearly all actives have a fitted effect of over 35% in size
Summary of the method: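 Kinetic fluorescence (1 s intervals) of calcium-sensitive dye in human M1 CHO cells after compound addition; cells pre-incubated 18 h at 37 C/5% CO2 and dye-loaded 1 h.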

[15] = cAMP Responsive Elements (CRE) small molecule agonists, cell-based qHTS assay (AID 1963590); conditions: CRE-bla HEK293T, beta-lactamase FRET ratio, 3 h; series mostly up to 92.4 µM
Summary of the method: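 Test agents in DMSO were incubated 3 h at 37 C/5% CO2 with CRE-bla HEK 293T cells seeded 18 h earlier; LiveBLAzer B/G FRET substrate was added and read after 2 h at room temperature.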

[16] = cAMP Responsive Elements (CRE) small molecule antagonists, cell-based qHTS assay (AID 1963591; active = well fitted inhibition curve with a large enough effect in the signal ratio in the repeat runs, not every such curve was filed as active; the % refers to the signal ratio); conditions: CRE-bla HEK293T, beta-lactamase FRET ratio; series mostly up to 92.4 µM
Summary of the method: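 Reporter line CRE-bla HEK 293T in dialyzed-FBS DMEM; cells preincubated 18 h, treated 3 h with compound plus NKH477 (0.25 uM final); LiveBLAzer FRET, 2 h RT.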

[17] = target: Beta-2 adrenergic receptor (Homo sapiens) (UniProt P07550); assay: Adrenergic beta2 receptor (ADRB2) small molecule antagonists, cell-based qHTS assay (AID 1963592); conditions: CHO-ADRB2 cells, isoproterenol-stimulated cAMP HTRF ratio, 0.5 h; series mostly up to 92.4 µM; also: nearly all actives have a fitted effect of over 50% in size
Summary of the method: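 Assay format: CHO-ADRB2 cells, 18-20hr seeding at 37C/5% CO2, then compound plus 1nM isoproterenol agonist mix for 0.5hr RT. Homogeneous time-resolved fluorescence cAMP detection after 1hr, expressed as 665/615 nm ratio.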

[18] = target: Beta-2 adrenergic receptor (Homo sapiens) (UniProt P07550); assay: Adrenergic beta2 receptor (ADRB2) small molecule agonists, cell-based qHTS assay (AID 1963593); conditions: CHO-ADRB2 cells, cAMP HTRF, 30 min; series mostly up to 92.4 µM;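 also: CHO cells stably overexpressing human ADRB2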
Summary of the method: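 CHO cells stably over-expressing ADRB2 were plated overnight at 37C, then dosed with compounds plus a stimulation mix containing 100uM IBMX and 25uM Ro-20-1724 for 0.5hr at room temperature. cAMP was measured by HTRF competition, 1hr.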

[19] = target: D(2) dopamine receptor (Homo sapiens) (UniProt P14416); assay: Dopamine D2 receptor (DRD2) small molecule agonists, cell-based qHTS assay (AID 1963594); conditions: HEK293-DRD2 cAMP HTRF, agonist mode, 30 min; series mostly up to 92.4 µM; also: nearly all actives have a fitted effect of over 35% in size; also: potency is read from the fitted curve at half-maximal effect
Summary of the method: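 HEK293 cells stably expressing DRD2 were cultured 24 h at 37 C, then given Ro20-1724 (0.1 mM final) and compounds for 10 min at room temperature. NKH477 (200nM) was then added for 30 min. cAMP was read by HTRF.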

[20] = target: D(2) dopamine receptor (Homo sapiens) (UniProt P14416); assay: Dopamine D2 receptor (DRD2) small molecule antagonists, cell-based qHTS assay (AID 1963595; active = well fitted inhibition curve with a large enough effect in the signal ratio in the repeat runs, with a control signal flat; the % refers to the signal ratio); conditions: HEK293-DRD2 cAMP HTRF antagonist mode; series mostly up to 92.4 µM
Summary of the method: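 Stable D2 receptor HEK293 line, 24 h after seeding. Compound preincubated 10 min, then quinpirole (12 nM) with forskolin analogue NKH477 (200 nM), 30 min, room temperature. Detection by time-resolved FRET of cAMP.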

Sequence of 5-hydroxytryptamine receptor 2A (Homo sapiens) (P28223 whole entry, looked up): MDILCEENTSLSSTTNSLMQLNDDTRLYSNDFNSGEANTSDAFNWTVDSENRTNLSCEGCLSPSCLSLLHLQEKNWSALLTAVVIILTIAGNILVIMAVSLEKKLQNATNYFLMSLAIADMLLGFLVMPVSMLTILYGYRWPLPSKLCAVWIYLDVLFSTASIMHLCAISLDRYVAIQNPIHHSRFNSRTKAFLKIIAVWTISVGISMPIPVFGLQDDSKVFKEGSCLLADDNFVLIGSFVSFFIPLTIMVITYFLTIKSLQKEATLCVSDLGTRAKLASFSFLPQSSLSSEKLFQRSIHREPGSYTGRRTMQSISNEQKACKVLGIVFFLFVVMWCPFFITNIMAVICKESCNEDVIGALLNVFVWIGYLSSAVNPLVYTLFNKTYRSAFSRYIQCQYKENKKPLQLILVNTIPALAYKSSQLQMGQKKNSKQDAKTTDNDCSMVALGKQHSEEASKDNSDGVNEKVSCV
Sequence of D(2) dopamine receptor (Homo sapiens) (P14416 whole entry, looked up): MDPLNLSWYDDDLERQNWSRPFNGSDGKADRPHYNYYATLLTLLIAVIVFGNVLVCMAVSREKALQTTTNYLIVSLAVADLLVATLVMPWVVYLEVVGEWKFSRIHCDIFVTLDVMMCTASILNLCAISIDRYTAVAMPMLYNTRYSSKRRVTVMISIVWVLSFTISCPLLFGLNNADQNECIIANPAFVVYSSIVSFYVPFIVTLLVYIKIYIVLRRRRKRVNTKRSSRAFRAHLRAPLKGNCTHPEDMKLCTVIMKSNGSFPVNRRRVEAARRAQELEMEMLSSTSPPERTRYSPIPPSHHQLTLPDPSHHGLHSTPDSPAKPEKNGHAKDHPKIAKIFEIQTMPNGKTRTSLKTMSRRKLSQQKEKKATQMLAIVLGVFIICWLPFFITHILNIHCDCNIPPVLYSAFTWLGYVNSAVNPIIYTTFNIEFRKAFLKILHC
Sequence of Gonadotropin-releasing hormone receptor (Homo sapiens) (P30968 whole entry, looked up): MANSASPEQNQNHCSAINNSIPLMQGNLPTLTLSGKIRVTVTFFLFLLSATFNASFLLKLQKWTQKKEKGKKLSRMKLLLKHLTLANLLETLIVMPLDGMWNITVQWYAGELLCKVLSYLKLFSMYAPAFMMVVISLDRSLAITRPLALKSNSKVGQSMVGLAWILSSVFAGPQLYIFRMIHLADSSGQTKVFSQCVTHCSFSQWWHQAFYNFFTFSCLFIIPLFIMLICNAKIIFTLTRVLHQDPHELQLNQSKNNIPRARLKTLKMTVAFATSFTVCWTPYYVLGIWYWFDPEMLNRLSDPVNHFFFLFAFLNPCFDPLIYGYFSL
Sequence of KiSS-1 receptor (Homo sapiens) (Q969F8 whole entry, looked up): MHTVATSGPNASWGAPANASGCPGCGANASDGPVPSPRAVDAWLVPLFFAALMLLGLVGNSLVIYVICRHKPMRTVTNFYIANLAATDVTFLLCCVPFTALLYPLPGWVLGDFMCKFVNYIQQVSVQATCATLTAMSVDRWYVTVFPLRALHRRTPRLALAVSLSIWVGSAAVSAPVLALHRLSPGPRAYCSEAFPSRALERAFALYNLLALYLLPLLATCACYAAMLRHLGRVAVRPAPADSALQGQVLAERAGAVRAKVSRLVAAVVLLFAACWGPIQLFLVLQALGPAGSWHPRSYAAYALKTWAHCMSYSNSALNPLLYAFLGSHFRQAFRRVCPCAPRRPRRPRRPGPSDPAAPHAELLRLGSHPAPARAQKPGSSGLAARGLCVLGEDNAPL
Sequence of Muscarinic acetylcholine receptor M1 (Homo sapiens) (P11229 whole entry, looked up): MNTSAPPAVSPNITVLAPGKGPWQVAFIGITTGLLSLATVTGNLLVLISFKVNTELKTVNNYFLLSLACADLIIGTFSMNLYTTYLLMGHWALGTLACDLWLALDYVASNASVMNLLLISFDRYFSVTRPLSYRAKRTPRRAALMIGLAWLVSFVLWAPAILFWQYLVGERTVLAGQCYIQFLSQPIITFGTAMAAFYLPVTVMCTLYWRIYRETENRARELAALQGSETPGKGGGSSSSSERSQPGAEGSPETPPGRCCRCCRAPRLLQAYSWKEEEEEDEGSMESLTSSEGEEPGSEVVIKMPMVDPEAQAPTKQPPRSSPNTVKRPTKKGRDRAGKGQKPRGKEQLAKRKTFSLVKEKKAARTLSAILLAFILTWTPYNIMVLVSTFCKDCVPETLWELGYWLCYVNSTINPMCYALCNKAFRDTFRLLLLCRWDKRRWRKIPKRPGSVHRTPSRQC
Sequence of Beta-2 adrenergic receptor (Homo sapiens) (P07550 whole entry, looked up): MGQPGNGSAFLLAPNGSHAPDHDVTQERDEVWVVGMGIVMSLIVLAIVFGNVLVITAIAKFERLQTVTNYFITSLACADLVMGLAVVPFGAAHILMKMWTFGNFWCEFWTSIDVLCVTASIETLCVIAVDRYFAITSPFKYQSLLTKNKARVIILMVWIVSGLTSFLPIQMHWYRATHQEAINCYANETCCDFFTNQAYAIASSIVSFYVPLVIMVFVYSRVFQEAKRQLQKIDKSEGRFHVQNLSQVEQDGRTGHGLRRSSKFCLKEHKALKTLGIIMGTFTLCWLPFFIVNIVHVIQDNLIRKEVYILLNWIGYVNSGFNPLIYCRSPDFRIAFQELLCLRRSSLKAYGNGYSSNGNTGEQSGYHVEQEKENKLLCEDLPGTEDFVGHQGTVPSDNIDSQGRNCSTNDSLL

SMILES | Potency [1] | Potency [2] | Potency [3] | Potency [4] | Potency [5] | Potency [6] | Potency [7] | Potency [8] | Potency [9] | Potency [10] | Potency [11] | Potency [12] | Potency [13] | Potency [14] | Potency [15] | Potency [16] | Potency [17] | Potency [18] | Potency [19] | Potency [20]
COC(C)(C)CCO | inactive | inactive | inactive | inactive | inactive | inactive | inactive | inactive | inactive | inactive | inactive | inactive | inactive | inactive | inactive | inactive | inactive | inactive | inactive | –
CC(C)(C)CC(C)(C)c1ccc(O)c(-n2nc3ccccc3n2)c1 | 48.6 µM (active) | inactive | inactive | inactive | inactive | inactive | inactive | inactive | inactive | inactive | inactive | inactive | inactive | inactive | inactive | inactive | inactive | inactive | inactive | inactive
CCOc1c(N2CCOCC2)cnn(C)c1=O | inactive | inactive | inactive | inactive | inactive | inactive | inactive | inactive | inactive | inactive | inactive | – | inactive | inactive | inactive | inactive | – | inactive | inactive | inactive
O=C(O)c1ccc(OCCN2CCCCC2)cc1 | inactive | inactive | inactive | inactive | inactive | inactive | inactive | inactive | inactive | inactive | inactive | – | inactive | inactive | – | inactive | inactive | – | inactive | inactive
O=C(O)Cc1ccc(CCNS(=O)(=O)c2ccc(Cl)cc2)cc1 | inactive | inactive | inactive | inactive | inactive | inactive | inactive | inactive | inactive | inactive | inactive | inactive | inactive | inactive | inactive | inactive | inactive | inactive | inactive | inactive
CCCCCCCC(OC)OC | inactive | inactive | inactive | inactive | inactive | inactive | inactive | inactive | inactive | inactive | inactive | inactive | inactive | inactive | inactive | inactive | inactive | inactive | inactive | inactive
O=Cc1cc2ccccc2o1 | inactive | inactive | inactive | inactive | inactive | inactive | inactive | inactive | inactive | inactive | inactive | – | inactive | inactive | inactive | inactive | inactive | inactive | inactive | inactive
CC(C)CCCCCOC(=O)CS | inactive | inactive | inactive | inactive | inactive | inactive | inactive | inactive | inactive | inactive | inactive | inactive | inactive | inactive | inactive | inactive | inactive | inactive | inactive | inactive
CCCCCCCCCCCCCCCCCC(=O)OCC(CC)CCCC (stereo not drawn) | inactive | inactive | inactive | inactive | inactive | inactive | inactive | inactive | inactive | inactive | inactive | – | inactive | inactive | – | inactive | inactive | – | inactive | inactive
NS(=O)(=O)c1ccc(N2CCCCS2(=O)=O)cc1 | inactive | inactive | inactive | inactive | inactive | inactive | inactive | inactive | inactive | inactive | inactive | inactive | – | – | inactive | inactive | inactive | inactive | inactive | inactive
CCCCCCCCCCCCI | inactive | inactive | inactive | inactive | inactive | inactive | inactive | inactive | inactive | inactive | inactive | – | inactive | inactive | inactive | inactive | inactive | – | 54.7 µM (active) | inactive
c1ccc2cc3c4ccccc4c4ccccc4c3cc2c1 | inactive | 24.4 µM (active) | inactive | inactive | inactive | inactive | inactive | inactive | inactive | inactive | inactive | inactive | inactive | inactive | inactive | inactive | inactive | inactive | inactive | inactive
C/C(=N\O)[C@@H](C)NCC(C)(C)CN[C@H](C)/C(C)=N/O | inactive | inactive | inactive | inactive | inactive | inactive | inactive | inactive | inactive | inactive | inactive | – | inactive | inactive | inactive | inactive | inactive | – | inactive | inactive
CC/C=C\CCOC(=O)C(C)C | inactive | inactive | inactive | inactive | inactive | inactive | inactive | inactive | inactive | inactive | inactive | – | inactive | inactive | inactive | inactive | inactive | inactive | inactive | inactive

From PubChem BioAssay (Tox21)
